Results filed as inconclusive are left out. Activity calls are given as the source filed them. The calls were made as follows: active = hit-call score of the fitted dose curve at least 0.9, where 1 is the maximum; inconclusive = response in the unintended direction; inactive = score below 0.9.
Experiment: ATG_M_06_TRANS: Attagene TRANS-FACTORIAL HepG2 Assay for M06 Transcription Factor (Internal Marker) (AID 2282983);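 also: reporter transcript level by RT-PCR then capillary electrophoresis fluorescence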
Conditions: HepG2 Attagene TRANS M06 internal marker reporter
Outline: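 After a 24 h chemical treatment of transfected HepG2, RNA underwent DNase I treatment, reverse transcription and reporter-specific PCR; labelled, HpaI-digested products were sized by capillary electrophoresis. Signal increase relative to DMSO defined activity.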

outcome, inactive:
O=C1C(c2[nH]c3ccc(S(=O)(=O)O)cc3c2O)=Nc2ccc(S(=O)(=O)O)cc21
COc1cc2ncnc(Nc3cccc(Cl)c3)c2cc1OC
O=Cc1ccc(Cl)c([N+](=O)[O-])c1
CC(=O)[C@H]1CC[C@H]2[C@@H]3CC=C4C[C@@H](O)CC[C@]4(C)[C@H]3CC[C@]12C
O=S(=O)(O)c1ccc(O)c2ncccc12
OC[C@H]1O[C@H](O[C@]2(CCl)O[C@H](CCl)[C@@H](O)[C@@H]2O)[C@H](O)[C@@H](O)[C@H]1Cl
CNCCCC12CCC(c3ccccc31)c1ccccc12
C#C[C@]1(O)CC[C@H]2[C@@H]3CCC4=Cc5oncc5C[C@]4(C)[C@H]3CC[C@@]21C
CN1[C@@H]2CC(OC(=O)[C@H](CO)c3ccccc3)C[C@H]1[C@@H]1O[C@@H]12 (stereo partly specified)
CC(=O)/C=C/C1=C(C)CCCC1(C)C
Cc1ccc2n[nH]nc2c1
CCCCCCCCC=O
CCCCNC(=O)NS(=O)(=O)c1ccc(N)cc1
O=C(O)c1ccc(C(=O)O)cc1
CC(C)(C#N)c1cc(Cn2cncn2)cc(C(C)(C)C#N)c1
O=C(O)CN(CCN(CC(=O)O)CC(=O)O)CCN(CC(=O)O)CC(=O)O
CCN(CC)c1ccc(C(=C2C=CC(=[N+](CC)CC)C=C2)c2ccc(S(=O)(=O)O)cc2S(=O)(=O)[O-])cc1
OCCOCCOCCOCCO
N#Cc1ccccc1
CCCOCC(C)O (stereo unspecified)
COc1ccc(Cl)cc1C
O=CCCc1ccccc1
CC(C)OP(=O)(CP(=O)(OC(C)C)OC(C)C)OC(C)C
NC(N)=NC(=O)c1nc(Cl)c(N)nc1N
C=CC(=O)OCCn1c(=O)n(CCOC(=O)C=C)c(=O)n(CCOC(=O)C=C)c1=O
CC[C@]12CCCN3CCc4c(n(c5ccccc45)[C@@](O)(C(=O)OC)C1)[C@@H]32
Nc1cc([N+](=O)[O-])ccc1Cl
CCCCCCCCCC=O
CC(C#N)(CCC(=O)O)N=NC(C)(C#N)CCC(=O)O (stereo unspecified)
CC(C)C(C)(C)C(C)(C)C(C)(C)S
C[C@]12CC[C@H]3[C@@H](CCC4=CC(=O)CC[C@@]43C)[C@@H]1CC[C@@H]2C(=O)CO
O=c1oc(=O)c2cc3c(=O)oc(=O)c3cc12

Experiment: ATG_M_32_TRANS: Attagene TRANS-FACTORIAL HepG2 Assay for M32 Transcription Factor (Internal Marker) (AID 2282984);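 also: transcript level of a background control reporter unit measured by RT-PCR and capillary electrophoresis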
Conditions: HepG2 Attagene TRANS M32 internal marker reporter
Outline: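 HepG2 cells transiently transfected with multiple GAL4-UAS reporter transcription units, dosed for 24 hours; reporter mRNA quantified by RT-PCR, 6-FAM primer extension, HpaI digestion and capillary electrophoresis. Gain-of-signal fitted versus DMSO baseline; internal background-control marker.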

outcome, inactive:
O=C1C(c2[nH]c3ccc(S(=O)(=O)O)cc3c2O)=Nc2ccc(S(=O)(=O)O)cc21
COc1cc2ncnc(Nc3cccc(Cl)c3)c2cc1OC
O=Cc1ccc(Cl)c([N+](=O)[O-])c1
CC(=O)[C@H]1CC[C@H]2[C@@H]3CC=C4C[C@@H](O)CC[C@]4(C)[C@H]3CC[C@]12C
O=S(=O)(O)c1ccc(O)c2ncccc12
NCCCCCCN
OC[C@H]1O[C@H](O[C@]2(CCl)O[C@H](CCl)[C@@H](O)[C@@H]2O)[C@H](O)[C@@H](O)[C@H]1Cl
CN1[C@@H]2CC(OC(=O)[C@H](CO)c3ccccc3)C[C@H]1[C@@H]1O[C@@H]12 (stereo partly specified)
Cc1ccc2n[nH]nc2c1
O=C(O)c1ccc(C(=O)O)cc1
CC(C)(C#N)c1cc(Cn2cncn2)cc(C(C)(C)C#N)c1
CC1(C)C(=O)N(Br)C(=O)N1Cl
CC(C)C[C@H]1C(=O)N2CCC[C@H]2[C@]2(O)O[C@](NC(=O)[C@@H]3C=C4c5cccc6[nH]c(Br)c(c56)C[C@H]4N(C)C3)(C(C)C)C(=O)N12
O=C(O)CN(CCN(CC(=O)O)CC(=O)O)CCN(CC(=O)O)CC(=O)O
CCN(CC)c1ccc(C(=C2C=CC(=[N+](CC)CC)C=C2)c2ccc(S(=O)(=O)O)cc2S(=O)(=O)[O-])cc1
Clc1ccc(Cl)c(Cl)c1Cl
CCCC/C=C\CCCCCCCCCC=O
OCCOCCOCCOCCO
N#Cc1ccccc1
COc1ccc(Cl)cc1C
O=CCCc1ccccc1
CC(C)OP(=O)(CP(=O)(OC(C)C)OC(C)C)OC(C)C
NC(N)=NC(=O)c1nc(Cl)c(N)nc1N
C=CC(=O)OCCn1c(=O)n(CCOC(=O)C=C)c(=O)n(CCOC(=O)C=C)c1=O
CC[C@]12CCCN3CCc4c(n(c5ccccc45)[C@@](O)(C(=O)OC)C1)[C@@H]32
Nc1cc([N+](=O)[O-])ccc1Cl
CC(C#N)(CCC(=O)O)N=NC(C)(C#N)CCC(=O)O (stereo unspecified)
C[C@]12CC[C@H]3[C@@H](CCC4=CC(=O)CC[C@@]43C)[C@@H]1CC[C@@H]2C(=O)CO
O=c1oc(=O)c2cc3c(=O)oc(=O)c3cc12

From PubChem BioAssay (EPA / NIEHS)
